Assay results reported in PubChem BioAssay (NCATS).
Results filed as inconclusive are left out. The source made the active and inactive calls. The call rests on the fitted dose curve; in most records, active means well fitted curve in the direction sought with a large enough effect; inconclusive means small, poorly fitted or top-dose-only effect, or another doubt; inactive means no such curve, though single readings can be large; an effect the other way counts as inactive or inconclusive.

What was measured:
[1] = HEK293 24hr Apoptosis Induction qHTS against the NCATS CANVASS Library (AID 1347359); settings: HEK293 caspase-3/7 activation, Caspase-Glo luminescence; series mostly up to 46.1 µM
In short: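 HEK293 cells (500/well, DMEM + 10% FBS) were exposed to compounds in an 11-point series for 24 hours at 37 degrees C, then caspase-3/7 activity was read by Caspase-Glo DEVD luciferase luminescence after 15 min.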

[2] = HPAF-II 18hr Apoptosis Induction qHTS against the NCATS CANVASS Library (AID 1347360); settings: HPAF-II caspase-3/7 luminescence; series mostly up to 46.1 µM
In short: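 HPAF-II cells (500/well, DMEM + 10% FBS) were exposed to compounds for 18 hours at 37 degrees C. Caspase-3/7 activity was then read by Caspase-Glo 3/7 luminescence after 15 min at room temperature.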

[3] = HEK293 12hr Apoptosis Induction qHTS against the NCATS CANVASS Library (AID 1347361); settings: HEK293 caspase-3/7 Caspase-Glo luminescence; series mostly up to 46.1 µM
In short: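 Read-out: Caspase-Glo 3/7 luminescence (DEVD substrate), 15 min RT. Preceded by 12 h compound exposure of HEK293, 500 cells/well, 11-pt qHTS titration; doxorubicin titration as control.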

[4] = test system: NAD(P)H diaphorase (Clostridium kluyveri); test: Diaphorse counterscreen qHTS: Assay Interference Panel against the NCATS CANVASS Library (AID 1347362); settings: Diaphorase enzyme, resazurin to resorufin fluorescence; series mostly up to 57.5 µM
In short: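 Clostridium kluyveri diaphorase in PBS with 0.01% Tween-20 was preincubated 15 min at room temperature in the dark with compounds (11-point series). Resorufin fluorescence (ex 525/20, em 598/25) was read 5 min after adding resazurin/NADH.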

[5] = biological target: Luciferin 4-monooxygenase (Photinus pyralis) (UniProt P08659); test: Firefly luciferase counterscreen qHTS: Assay Interference Panel against the NCATS CANVASS Library (AID 1347363); settings: purified firefly luciferase, luminescence inhibition, 5 min; series mostly up to 57.5 µM
In short: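 Purified P. pyralis luciferase was added to compounds (11-point series) preincubated 15 min at room temperature with substrate containing 0.013 mM D-luciferin and 0.013 mM ATP; luminescence was read after 5 min.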

[6] = KB-8-5-11 Cancer Cell Toxicity qHTS against the NCATS CANVASS Library (AID 1347364); settings: KB-8-5-11 MDR cells viability, CellTiter-Glo, 72 h; series mostly up to 46.1 µM
In short: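 Viability read as CellTiter-Glo luminescence after 72 h at 37 °C, 5% CO2. 11-point compound series on 500 KB-8-5-11 cells/well in DMEM/10% FBS. Follow-up plating included 1 uM tariquidar in the medium.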

[7] = KB-3-1 Cancer Cell Toxicity qHTS against the NCATS CANVASS Library (AID 1347366); settings: KB-3-1 viability, CellTiter-Glo luminescence, 72 h; series mostly up to 46.1 µM
In short: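 KB-3-1 cells (500 cells/well) in DMEM + 10% FBS were treated with compounds for 72 hr at 37C, 5% CO2. Viability was read as CellTiter-Glo luminescence after 10 minutes at room temperature.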

[8] = MCF7 Cancer Cell Toxicity qHTS against the NCATS CANVASS Library (AID 1347369); settings: MCF7 viability, ATP luminescence (CellTiter-Glo), 72 h; series mostly up to 46 µM
In short: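 MCF7, 500 cells/well; cpds 11-pt qHTS; 72 hr, 37C/5% CO2; CellTiterGlo ATP luminescence.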

[9] = qHTS for ATAD5 Antagonist screened against the NCATS CANVASS Library (AID 1347370); settings: HEK293T-ATAD5-luc, 5-FUrd stimulated, luminescence, 16 h; series mostly up to 46.1 µM
In short: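 Compounds (11-point) co-dosed with 10 µM 5-FUrd for 16 h at 37 °C onto HEK293T-ATAD5 luciferase reporter cells. Viability measured by CellTiter-Fluor fluorescence, then ATAD5 reporter signal by luminescence.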

[10] = J3T Cancer Cell Toxicity qHTS against the NCATS CANVASS Library (AID 1347371); settings: J3T dog glioma viability, ATP luminescence, 72 h; series mostly up to 46.1 µM
In short: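 Cytotoxicity read as CellTiterGlo ATP luminescence after 72 h incubation (37C, 5% CO2) of J3T canine glioma cells (500/well) with an 11-point compound series.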

[11] = biological target: Nuclear receptor subfamily 1 group I member 3 (Homo sapiens) (UniProt Q14994); test: qHTS for Constitutive Androstane Receptor (CAR) Antagonist screened against the NCATS CANVASS Library (AID 1347372); settings: HepG2-hCAR-CYP2B6 luciferase, CITCO-stimulated antagonist mode; series mostly up to 46.1 µM
In short: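 Cells were seeded and left 4hr to attach, then received compound at 11 concentrations and 50 nM CITCO. Following 24hr incubation, fluorescence viability and luciferase luminescence were read sequentially.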

[12] = biological target: Nuclear receptor subfamily 1 group I member 3 (Homo sapiens) (UniProt Q14994); test: qHTS for Constitutive Androstane Receptor (CAR) Agonist screened against the NCATS CANVASS Library (AID 1347373); settings: HepG2-hCAR-CYP2B6 luciferase reporter, ONE-Glo luminescence; series mostly up to 46.1 µM
In short: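 Agonist mode with 1.5uM PK11195 present: compounds for 24hr on HepG2-hCAR-CYP2B6 cells. CellTiter-Fluor fluorescence (ex 405, em 540 nm) gives viability; ONE-Glo luminescence reports CAR activation.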

[13] = 10-beta competent E. coli microbial cell viability qHTS against the NCATS CANVASS Library (AID 1347376); settings: E. coli 10-beta viability, BacTiter-Glo ATP luminescence, overnight; series mostly up to 46.1 µM
In short: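 Read-out: BacTiter-Glo ATP luminescence, taken 20 min after reagent addition. Beforehand, 10-beta competent E. coli at 0.2 OD had been incubated overnight at 37C with compounds at 11 concentrations.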

[14] = DH5-alpha competent E. coli microbial cell viability qHTS against the NCATS CANVASS Library (AID 1347377); settings: BacTiter-Glo ATP luminescence, overnight; outcome: at 46.1 µM (top of the series); series mostly up to 46.1 µM
In short: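 Bacterial viability as ATP-dependent luminescence (BacTiter-Glo), read after overnight 37 °C exposure of DH5-alpha competent E. coli to compounds in 11-point titration.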

[15] = qHTS for H2AX Agonists against the NCATS CANVASS Library (AID 1347378); settings: CHO-K1 H2AX phosphorylation, HTRF TR-FRET, 3 h; series mostly up to 76.9 µM
In short: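 CHO-K1 cells were plated overnight at 37C, then exposed to compounds (concentration series, 0.76% DMSO final) for 3 hr at 37C. Lysates received Eu-cryptate anti-pH2AX (S139) and d2 anti-H2AX antibodies; after 24 hr at room temperature, TR-FRET 665/620 nm ratio was read.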

[16] = qHTS for Inflammasome Signaling Inhibitors: IL-1-beta AlphaLISA screen against the NCATS CANVASS Library (AID 1347379); settings: THP-1 LPS/ATP, IL-1B AlphaLISA secretion, 16 h; series mostly up to 57.5 µM
In short: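 Secreted IL-1B from human THP-1 cells quantified by AlphaLISA 16 hr after compound addition (final up to 57.5 uM). A 1 hr compound pretreatment preceded inflammasome activation with 250 ng/mL LPS plus 1.25 mM ATP (final).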

[17] = qHTS for Antimalaria activity screened against the NCATS CANVASS Library (AID 1347380); settings: P. falciparum Dd2 growth, SYBR Green fluorescence, 72 h; series mostly up to 28.7 µM
In short: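 SYBR Green fluorescence at 485/535 nm was read 18 hr after lysis. This followed a 72 hr incubation at 37C in 5% O2, 5% CO2 of Dd2-infected erythrocytes (0.3% parasitemia, 2.5% final hematocrit) with compounds titrated over 11 concentrations.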

[18] = Inflammasome Signaling qHTS Counterscreen: IL-1-beta AlphaLISA counterscreen against the NCATS CANVASS Library (AID 1347381); settings: Purified IL-1beta AlphaLISA signal interference counterscreen; series mostly up to 57.5 µM
In short: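 Purified IL-1-beta (4 pg/well) + compound, 11-pt conc. series; acceptor beads 6 ug/mL + biotin-Ab 0.6 nM final, 1 h RT; SA-donor 24 ug/ml final, 30 min dark RT; read ex 680/em 615.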

[19] = Cytotoxicity qHTS for assessment of Hepg2 cells membrane integrity screened against the NCATS CANVASS Library (AID 1347387); settings: HepG2 LDH release (CytoTox-ONE) fluorescence, 5 h; series mostly up to 46.1 µM
In short: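 Membrane damage quantified as fluorescent LDH-release signal (ex 560, em 590 nm) in HepG2 cells treated 5 hr at 37C. qHTS format, 11 concentrations spanning 0.59 nM - 46 uM final, cells plated at 2000 per well the night before.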

[20] = qHTS for Activators of p53 Stress Response Pathway screened against the NCATS CANVASS Library (AID 1347388); settings: p53RE-bla HCT-116, beta-lactamase reporter, 16 h; series mostly up to 46.1 µM
In short: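 p53RE-bla HCT-116 cells (4000/well) were plated 5 h at 37C, exposed to compounds for 16 h at 37C over an 11-point concentration series, then loaded with CCF4 for 2 h at room temperature; 460/530 nm emission ratio read.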

Measured: Potency

Chain of Nuclear receptor subfamily 1 group I member 3 (Homo sapiens) (Q14994 whole entry, looked up): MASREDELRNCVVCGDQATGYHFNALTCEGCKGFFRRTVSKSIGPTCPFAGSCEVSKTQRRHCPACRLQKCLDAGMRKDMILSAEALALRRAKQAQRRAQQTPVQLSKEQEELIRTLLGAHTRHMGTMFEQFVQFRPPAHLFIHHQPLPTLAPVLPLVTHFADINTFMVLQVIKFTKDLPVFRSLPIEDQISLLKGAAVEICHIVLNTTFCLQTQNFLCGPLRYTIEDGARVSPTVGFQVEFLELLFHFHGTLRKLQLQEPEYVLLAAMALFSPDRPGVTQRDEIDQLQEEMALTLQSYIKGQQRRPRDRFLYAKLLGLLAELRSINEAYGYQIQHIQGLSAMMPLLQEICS
Chain of Luciferin 4-monooxygenase (Photinus pyralis) (P08659 whole entry, looked up): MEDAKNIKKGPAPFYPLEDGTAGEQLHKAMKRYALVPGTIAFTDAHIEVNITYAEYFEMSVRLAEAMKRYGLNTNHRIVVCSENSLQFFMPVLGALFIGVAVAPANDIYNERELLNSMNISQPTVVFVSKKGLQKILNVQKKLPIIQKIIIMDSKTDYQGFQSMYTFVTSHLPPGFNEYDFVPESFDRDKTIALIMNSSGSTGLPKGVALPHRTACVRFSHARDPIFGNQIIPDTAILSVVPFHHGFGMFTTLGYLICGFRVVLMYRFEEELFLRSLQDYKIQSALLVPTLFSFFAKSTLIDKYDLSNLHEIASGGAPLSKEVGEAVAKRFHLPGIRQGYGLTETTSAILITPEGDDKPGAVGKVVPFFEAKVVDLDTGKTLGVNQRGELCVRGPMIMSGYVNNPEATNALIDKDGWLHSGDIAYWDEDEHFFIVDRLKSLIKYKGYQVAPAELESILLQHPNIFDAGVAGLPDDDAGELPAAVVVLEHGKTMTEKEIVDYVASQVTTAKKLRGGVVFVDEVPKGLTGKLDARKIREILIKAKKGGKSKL

NCCc1ccccc1
inactive: all assays above

CN(C)Cc1c[nH]c2ccccc12
inactive: all assays above
